The structures appear in SMILES notation. Several values for one entry are separate records, joined by “and”; a condition that tells them apart may be missing. Identical values can stand only once. Unmarked numbers belong to inactive results.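 The calls were made as follows: active = GFP response above 150% of the DMSO control; inconclusive = Under 70 cell events counted for a yeast strain; inactive = the rest.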

The nature of this assay: yeast TOR pathway CIT2-GFP reporter retest – flow cytometry, third cherry pick, single plex, confirmation (AID 504340).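 Also: median GFP fluorescence over all cells with no mother versus daughter split; sample signal as a ratio to the plate DMSO mean so 100% equals DMSO.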 The note with it: S. cerevisiae CIT2-GFP strain, 3 h, at 10 µM, active compounds read high.
On to `CCCC(=O)Nn1cnc2c(c1=O)C1(CCCCC1)Cc1ccccc1-2`, for which the GFP response vs DMSO was 94.5%.

Turning to `C/C(=N\NC(=O)c1ccccc1)c1ccccc1F`, the GFP response vs DMSO was 104%.

For `O=C(N/N=C/c1ccccc1O)c1cccc2ccccc12`, the GFP response vs DMSO was 92.8%.

For the compound `O=C(N/N=C/c1ccccc1F)c1cccc2ccccc12`, the GFP response vs DMSO was 104%.

With `Cn1c(=O)c2c(n3cnnc13)-c1ccccc1CC21CCCC1`, the GFP response vs DMSO is 106%.

In the case of `Cc1cccc(Nc2cc(=O)[nH]c(=O)[nH]2)c1C`, the GFP response vs DMSO was 96.1%.

For the compound `Nc1nc(NCCOCCO)nc(Nc2cccc(F)c2)c1[N+](=O)[O-]`, the GFP response vs DMSO is 96.1%.

Turning to `Cn1c(NCCCO)nc2c(c1=O)C1(CCCCC1)Cc1ccccc1-2`, the GFP response vs DMSO was 117%.

For the compound `COc1ccccc1OCc1cc(C(=O)N2CCN(C)C(c3ccccc3)C2)no1` (stereo unspecified), the GFP response vs DMSO was 103%.

Regarding `O=C(Nc1cccc2ccccc12)ON=C1CCCCC1`, the GFP response vs DMSO was 106%.

As for `OCc1ccc(O)c2ncccc12`, the GFP response vs DMSO is 91.2%.

With `O=C(Nc1ccccc1)ON=C1c2ccccc2-c2ccccc21`, the GFP response vs DMSO is 112%.

As to `FC(F)Oc1cccc2cccnc12`, the GFP response vs DMSO was 97.7%.

For the compound `Oc1ccc(Cl)c2cccnc12`, the GFP response vs DMSO is 103%.

Turning to `O=C(O)c1ccccc1-c1ccccc1C(=O)Nc1ccc(-c2nc3cc(Cl)ccc3o2)cc1`, the GFP response vs DMSO was 99.3%.

Regarding `Cn1c(NCCO)nc2c(c1=O)C1(CCCCC1)Cc1ccccc1-2`, the GFP response vs DMSO was 116%.

As for `COc1ccc(-c2cc(C(F)(F)F)nc(S(C)(=O)=O)n2)cc1OC`, the GFP response vs DMSO was 112% and 109%.

As to `O=C(Nc1ccccc1)O/N=C1\CCCCC1c1ccc([N+](=O)[O-])cc1[N+](=O)[O-]` (stereo unspecified), the GFP response vs DMSO is 101%.

With `Nc1cc(C(=O)O)c(N)c2c1C(=O)c1ccccc1C2=O`, the GFP response vs DMSO was 94.5%.

On to `CCOC(=O)CS(=O)(=O)c1nc(-c2ccccc2)cc(C(F)(F)F)n1`, for which the GFP response vs DMSO was 111%.

Turning to `C=CCNc1ncnc2ccccc12`, the GFP response vs DMSO is 103%.

Values taken from PubChem BioAssay AID504340 (NMMLSC, 2011).
